Screening data (PubChem)
LEDGF integ inh: blocks HIV-1 LEDGF/p75-dependent DNA integration; inhibition, % at 3.7 µM; 0.64% of 370,000 active; TR-FRET IN-LEDGF/p75 DNA integration, Eu/Cy5;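 active = inhibition above the screen-wide mean plus 3 SD, cut at about 13% in these data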;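 note: signal is the Cy5 over europium emission ratio at 671 and 618 nm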
MBD2 inh: inhibitors of human MBD2 binding to methylated oligonucleotide. Q9UBB5. TR-FRET. inhibition, % at 4.4 µM. 0.31% of 370,000 active. AID 686964; in the data active = inhibition above about 13%
Target sequence (Q9UBB5 whole entry, looked up): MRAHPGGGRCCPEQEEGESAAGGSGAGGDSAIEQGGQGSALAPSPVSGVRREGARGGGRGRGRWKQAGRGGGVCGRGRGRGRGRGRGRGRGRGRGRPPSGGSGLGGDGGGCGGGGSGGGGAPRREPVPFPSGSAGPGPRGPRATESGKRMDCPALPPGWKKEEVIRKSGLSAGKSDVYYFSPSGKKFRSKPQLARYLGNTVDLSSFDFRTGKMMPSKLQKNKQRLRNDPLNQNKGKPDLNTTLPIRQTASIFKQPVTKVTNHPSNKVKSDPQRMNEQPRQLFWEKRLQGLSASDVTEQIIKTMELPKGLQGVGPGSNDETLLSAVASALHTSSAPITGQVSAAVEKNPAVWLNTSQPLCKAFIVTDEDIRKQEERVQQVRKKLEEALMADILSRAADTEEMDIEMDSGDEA
CASP6 VEID inh: inhibitors of human caspase-6; purified caspase-6, Z-VEID-R110 cleavage fluorescence; inhibition, % at 12.5 µM; AID 686996; 0.53% of 350,000 active; P55212;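 active = mean inhibition across replicates at least about 35%, with every replicate also reaching that limit, limit read from the data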
Target sequence (P55212 24-179 limits assumed): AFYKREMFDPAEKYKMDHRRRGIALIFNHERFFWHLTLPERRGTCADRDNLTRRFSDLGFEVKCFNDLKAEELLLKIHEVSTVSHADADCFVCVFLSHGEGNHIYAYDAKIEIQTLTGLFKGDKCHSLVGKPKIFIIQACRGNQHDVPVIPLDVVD
Target sequence (P55212 194-293 limits assumed): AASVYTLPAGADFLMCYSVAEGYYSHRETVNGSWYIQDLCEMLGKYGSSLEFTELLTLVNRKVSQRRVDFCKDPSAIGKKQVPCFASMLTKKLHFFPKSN
UHRF1 binding: UHRF1 methyl-DNA binding inhibition; Q96T88; UHRF1 binding to methylated oligo, TR-FRET; inhibition, % at 4.4 µM; 0.75% of 370,000 active; in the data active = inhibition above about 21%;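 note: UHRF1 SRA domain binding a hemimethylated CpG hairpin DNA probe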
IN multimer up: HIV-1 integrase multimerization activation, counter-screen. shares compounds with LEDGF integ inh. TR-FRET HIV-1 integrase multimerization, biochemical. activation, % at 7.7 µM. 17% of 2,000 active; in the data active = activation above about 8.9%
TRFRET interf: counter-screen for LEDGF/p75 integration inhibitors: TR-FRET optical interference; shares compounds with LEDGF integ inh; TR-FRET optical interference counterscreen, HIV-1 IN multimerization; inhibition, % at 7.7 µM; 2,000 tested, under 10 active; AID 1053135;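 active = inhibition above the mean over all tested compounds plus 3 SD, which no compound reached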
IN-LEDGF confirm: LEDGF/p75-dependent HIV-1 integration inhibition, confirmation; shares compounds with LEDGF integ inh; TR-FRET LEDGF/p75-dependent HIV-1 integration, biochemical; inhibition, % at 3.7 µM; 36% of 2,000 active; AID 1053136; in the data active = inhibition above about 14%
Of the large screens only hits and unclear results are named; the others gave an inactive call (follow-up assays come after a bar, where shown). Shown are actives, neighbours in structure and some others; about 1.4% of the full set was active somewhere.

Cc1ccc(C)c2[nH]c(=O)c(CN(Cc3nnnn3C3CCCCC3)CC3CCCO3)cc12 (configuration not stated)	none
COCCCN1C(=O)C(=O)/C(=C(/O)c2ccccc2)C1c1ccc(N(C)C)cc1 (configuration not stated)	none
O=C(Nc1nc(-c2ccco2)c(-c2ccco2)s1)C1CC(=O)N(c2ccc3c(c2)OCCO3)C1 (configuration not stated)	LEDGF integ inh 19 (no result: CASP6 VEID inh) | IN multimer up 13 | TRFRET interf inactive | IN-LEDGF confirm 42
Cc1ccc(/C=C/C(=O)OCC(=O)c2ccc3c(c2)NC(=O)CO3)o1	none
CCCNC(=O)C[C@@H]1CC[C@@H]2[C@@H](COc3ccc(NC(=O)NCC)cc3C(=O)N2C)O1	none (no result: LEDGF integ inh, MBD2 inh, UHRF1 binding)
Cc1noc(C)c1NC(=O)N[C@H]1CC[C@H](CC(=O)NCc2ccc(Cl)c(Cl)c2)O[C@@H]1CO	none (no result: LEDGF integ inh, MBD2 inh, UHRF1 binding)
Cc1noc(C)c1S(=O)(=O)Nc1ccc2c(c1)C(=O)N([C@@H](C)CO)C[C@H](C)[C@H](CN(C)S(=O)(=O)c1ccc(F)cc1)OCCCC[C@H](C)O2	none (no result: LEDGF integ inh, MBD2 inh, UHRF1 binding)
C[C@@H]1CN([C@@H](C)CO)C(=O)Cc2cc(NC(=O)C3CCCCC3)ccc2O[C@H]1CN(C)S(=O)(=O)c1cccs1	none (no result: LEDGF integ inh, MBD2 inh, UHRF1 binding)
COc1ccc(/C=N/n2c(N)nc3ccccc32)cc1OC	LEDGF integ inh 24 (no result: CASP6 VEID inh) | IN multimer up inactive | TRFRET interf inactive | IN-LEDGF confirm inactive
Cc1cc(C(=O)Nc2cccc3c2O[C@@H](CN(C)S(=O)(=O)c2ccc(F)cc2)[C@H](C)CN([C@@H](C)CO)C3=O)n(C)n1	none (no result: LEDGF integ inh, MBD2 inh, UHRF1 binding)
O=C(/C=C/c1ccco1)Nc1cccnc1Cl	none
CCCCCC(=O)N/N=C/c1ccc([N+](=O)[O-])o1	none
CCOc1ccc(Nc2ccc(N)c(S(=O)(=O)O)c2)cc1	LEDGF integ inh 38, CASP6 VEID inh 92 | IN multimer up 14 | TRFRET interf inactive | IN-LEDGF confirm 19
COCC1CN(CCc2ccc(F)cc2)S(=O)(=O)c2c(F)cccc2O1 (configuration not stated)	LEDGF integ inh 18 | IN multimer up inactive | TRFRET interf inactive | IN-LEDGF confirm inactive
COc1cc(/C=N/Nc2nncn2N)ccc1OCc1c(C)no[n+]1[O-]	LEDGF integ inh 59 | IN multimer up inactive | TRFRET interf inactive | IN-LEDGF confirm inactive
Cc1ccc(-c2n[nH]c(=S)n2/N=C/c2cccs2)cc1	none
S=C(NC1CCCCC1)N1CCN(Cc2ccccc2Cl)CC1	none
C/C=C/c1ccc2c(c1)O[C@H](CN(C)Cc1ccc(F)cc1)[C@@H](C)CN([C@@H](C)CO)S2(=O)=O	none (no result: LEDGF integ inh, MBD2 inh, UHRF1 binding)
O=C(C[C@H]1C=C[C@H](NC(=O)c2ccccn2)[C@@H](CO)O1)NCc1cccc(F)c1	none (no result: LEDGF integ inh, MBD2 inh, UHRF1 binding)
O=C(C=C1SCCS1)/C=C/c1ccco1	LEDGF integ inh 14 (no result: CASP6 VEID inh) | IN multimer up inactive | TRFRET interf inactive | IN-LEDGF confirm 35
Cc1nn(-c2cccc(Cl)c2)c2c1C(c1ccncc1)C(C#N)=C(N)O2 (configuration not stated)	none (no result: CASP6 VEID inh)
Cc1cc2nc3ccc(N(C)C)cc3nc2cc1N	LEDGF integ inh 31 | IN multimer up 15 | TRFRET interf inactive | IN-LEDGF confirm 72
Cc1cccc(N/N=C/c2ccc(O)c(O)c2O)c1	LEDGF integ inh 70 | IN multimer up 9.1 | TRFRET interf inactive | IN-LEDGF confirm 29
O=C(Cc1cnn(-c2ccccc2)c1)c1ccc(O)c(O)c1O	LEDGF integ inh 22 (no result: CASP6 VEID inh) | IN multimer up 10 | TRFRET interf inactive | IN-LEDGF confirm 18
O=C(C[C@H]1C=C[C@@H](NC(=O)C2CCOCC2)[C@@H](CO)O1)NCc1ccccc1Cl	none (no result: LEDGF integ inh, MBD2 inh, UHRF1 binding)
CCOC(=O)C1=C(C)N(c2ccc(C)cc2)C(=O)/C1=C\c1cccs1	LEDGF integ inh 58 (no result: CASP6 VEID inh) | IN multimer up inactive | TRFRET interf inactive | IN-LEDGF confirm inactive
C[C@@H]1CN([C@H](C)CO)C(=O)c2cc(NC(=O)CCC(F)(F)F)ccc2O[C@@H](C)CCCCO[C@@H]1CN(C)Cc1ccc(C(=O)O)cc1	none (no result: LEDGF integ inh, MBD2 inh, UHRF1 binding)
CC(O)CC(=O)OC[C@]12CC[C@H]3[C@@](C)(CC[C@H]4C(C)(C)CCC[C@]34C)[C@@H]1CC(C1=CC(=O)OC1O)O2 (some centres not stated)	LEDGF integ inh 23 | IN multimer up inactive | TRFRET interf inactive | IN-LEDGF confirm 41
OC[C@H]1[C@H](c2ccc(-c3ccc(F)cc3)cc2)[C@H]2CN(Cc3cccnc3)CCCCN21	none (no result: LEDGF integ inh, MBD2 inh, UHRF1 binding)
CC(C)c1ccc(/C=C/C(=O)NCCCc2ccccc2)cc1	LEDGF integ inh 76 (no result: CASP6 VEID inh) | IN multimer up inactive | TRFRET interf inactive | IN-LEDGF confirm inactive
O=C(Nc1nc(-c2ccco2)c(-c2ccco2)s1)C1CCC1	LEDGF integ inh 17 | IN multimer up inactive | TRFRET interf inactive | IN-LEDGF confirm 21
COCCNC(=O)CSC1=N/C(=C/c2ccc(Cl)c(Cl)c2)C(=O)N1c1ccccc1F	LEDGF integ inh 91 (no result: CASP6 VEID inh) | IN multimer up inactive | TRFRET interf inactive | IN-LEDGF confirm inactive
S=c1[nH]nc(-c2ccccc2)n1/N=C/C=C/c1ccco1	LEDGF integ inh 14 | IN multimer up inactive | TRFRET interf inactive | IN-LEDGF confirm 16
CNC[C@H]1Oc2c(NC(=O)Nc3ccc(F)cc3)cccc2C(=O)N([C@H](C)CO)C[C@H]1C	none (no result: LEDGF integ inh, MBD2 inh, UHRF1 binding)
CN1[C@H](CO)[C@@H]2c3ccccc3N(C(=O)c3ccc(F)cc3)C[C@@H]21	none (no result: LEDGF integ inh, MBD2 inh, UHRF1 binding)
O=C(NCC1CC1)c1cccc2c1C(=O)c1ccc(N3CCCC3)cc1S2(=O)=O	LEDGF integ inh 27 | IN multimer up inactive | TRFRET interf inactive | IN-LEDGF confirm inactive
O=C(N[C@@H]1CC[C@H](CCNC(=O)C2CC2)O[C@H]1CO)c1ccncc1	none (no result: LEDGF integ inh, MBD2 inh, UHRF1 binding)
COc1ccc(OC)c(C2C(C#N)=C(N)Oc3cc(N)ccc32)c1 (configuration not stated)	LEDGF integ inh 14 (no result: CASP6 VEID inh) | IN multimer up inactive | TRFRET interf inactive | IN-LEDGF confirm inactive
COC(=O)c1ccc2nc(-c3ccco3)c(Cc3ccccc3C(F)(F)F)n2c1	none
COC(=O)C1=C(CCc2ccccc2)NC(=O)NC1c1ccc(Cl)cc1 (configuration not stated)	LEDGF integ inh 18 | IN multimer up inactive | TRFRET interf inactive | IN-LEDGF confirm inactive
COc1ccc2c3c(n(C)c2c1)[C@@H](CO)N(C(=O)c1cnccn1)CC31CN(C(=O)c2cnccn2)C1	none (no result: LEDGF integ inh, MBD2 inh, UHRF1 binding)
C[C@@H]1NC(=O)N[C@@H]1CCCCCC(=O)O	LEDGF integ inh 82 | IN multimer up inactive | TRFRET interf inactive | IN-LEDGF confirm 74
Cc1ccc(-n2nc3c(c2NC(=O)c2ccc(Br)o2)CSC3)c(C)c1	LEDGF integ inh 15 (no result: CASP6 VEID inh) | IN multimer up inactive | TRFRET interf inactive | IN-LEDGF confirm 49
O=C(CN1CCOCC1)NCC[C@H]1CC[C@H](NC(=O)c2ccccc2F)[C@H](CO)O1	none (no result: LEDGF integ inh, MBD2 inh, UHRF1 binding)
O=C(/C=C/c1ccc([N+](=O)[O-])cc1)/C=C/c1ccco1	LEDGF integ inh 22 | IN multimer up inactive | TRFRET interf inactive | IN-LEDGF confirm 47
